Screening data (PubChem)
Most compounds without a hit are left out; they make up all but 18% or so of the library.
HepG2 tox = qHTS for Inhibitors of TGF-b: Cytotox Counterscreen. HepG2 CAGA-GFP viability, ATP luminescence, 18 h. Potency, µM (series often up to 46.1 µM), for the others: at the highest dose activity change, negative = cytotoxicity, actives largely listed as cytotoxic. actives 0.76% (n = 410,000). AID 588856, 2011; note: potency is the fitted concentration of half-maximal effect
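HepG2 CAGA-GFP cells (1000/well, DMEM with 1% FBS) received compound, then TGF-beta at 500 pg/mL final, and were incubated 18 hours at 37 degrees C. Viability was read by CellTiter-Glo luminescence. Media-only wells were set as complete cell-killing and DMSO as no toxicity.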
IL1B secr inh = qHTS for Inhibitors of Inflammasome Signaling: IL-1-beta AlphaLISA Primary Screen | actives 4.7% (n = 360,000) | THP-1 LPS/ATP IL-1B secretion, AlphaLISA, 16 h; active compounds read low | activity change, % at 57.5 µM; in the data active = activity change below about -50%; inconclusive = mostly about -30% to -49%; note: % is set by controls: 0 for no effect and ±100 for the full control effect
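THP-1 cells pretreated 1 hr with compounds (up to 57.5 uM final), then stimulated with LPS (250 ng/mL final) plus ATP (1.25 mM final); secreted IL-1B measured by AlphaLISA after 16 hr, decreased signal indicating inhibition.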
TDP1 inh = qHTS Assay for Inhibitors of Tyrosyl-DNA Phosphodiesterase (TDP1); recombinant TDP1, AlphaScreen DNA substrate cleavage; Potency, µM (highest dose often 130 µM), without a hit: at the top dose activity change, negative = inhibition, most hits filed as inhibitors; actives 0.28% (n = 350,000); AID 485290, 2010; note: potency is the fitted concentration of half-maximal effect; % is set by controls: 0 for no effect and ±100 for the full control effect; nearly all actives have a fitted effect of over 40% in size
Target sequence (Q9NUW8 whole entry, looked up): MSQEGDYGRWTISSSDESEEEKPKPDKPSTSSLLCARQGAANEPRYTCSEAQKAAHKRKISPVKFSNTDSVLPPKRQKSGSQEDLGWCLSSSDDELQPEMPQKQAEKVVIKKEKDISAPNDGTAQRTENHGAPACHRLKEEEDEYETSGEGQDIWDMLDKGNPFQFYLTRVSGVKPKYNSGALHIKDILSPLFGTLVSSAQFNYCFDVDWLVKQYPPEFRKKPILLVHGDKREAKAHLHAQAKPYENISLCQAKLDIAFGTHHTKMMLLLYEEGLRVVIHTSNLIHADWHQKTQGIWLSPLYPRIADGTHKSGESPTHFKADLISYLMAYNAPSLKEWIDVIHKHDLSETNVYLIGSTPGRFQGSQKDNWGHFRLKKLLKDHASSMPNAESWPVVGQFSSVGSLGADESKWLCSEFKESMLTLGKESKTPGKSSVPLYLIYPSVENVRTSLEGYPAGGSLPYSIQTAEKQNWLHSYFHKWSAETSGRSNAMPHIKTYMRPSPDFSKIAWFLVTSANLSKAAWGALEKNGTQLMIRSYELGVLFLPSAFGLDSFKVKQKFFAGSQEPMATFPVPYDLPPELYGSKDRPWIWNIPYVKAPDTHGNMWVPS
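Steps: enzyme plus compound, 15 min RT; add biotin/phosphotyrosine-FITC oligonucleotide (15 nM final), react 5 min; add donor/acceptor beads (10 ug/ml final), 10 min; read AlphaScreen. Tdp1 at 1 nM final.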
TGFb inhibitor = qHTS for Inhibitors of TGF-b. HepG2 CAGA-GFP TGF-b/SMAD3 reporter, GFP fluorescence, 18 h; TGF-beta stimulated, 500 pg/mL final. Potency, µM (doses to about 46.1 µM), without a hit: top-dose activity, negative = inhibition, usual class: inhibitors. actives 1.2% (n = 410,000). AID 588855, 2011; note: potency is the fitted concentration of half-maximal effect; % is set by controls: 0 for no effect and ±100 for the full control effect; nearly all actives have a fitted effect of over 65% in size
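Inhibition of TGF-beta-driven CAGA-GFP reporter expression in HEPG2 cells is measured by cellular GFP fluorescence after 18 h stimulation with 500 pg/mL recombinant TGF-beta in 1% FBS medium at 37 degrees C.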
TDP1 cell CPT = qHTS for Inhibitors of human tyrosyl-DNA phosphodiesterase 1 (TDP1): qHTS in cells in presence of CPT | actives 12% (n = 420,000) | Potency, µM (top dose mostly 46.2 µM), for inactives: at the top dose activity change, negative = growth inhibition, usual class: inhibitors | AID 686979, 2013 | chicken DT40 Tdp1-/-;hTDP1 cells + 20 nM CPT, ATP luminescence, 48 h; note: potency is the fitted concentration of half-maximal effect; % is set by controls: 0 for no effect and ±100 for the full control effect; nearly all actives have a fitted effect of over 55% in size
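Cell growth measured by CellTiter-Glo luminescence after a minimum 48 h, 37 C compound exposure with 20 nM CPT in Tdp1-knockout DT40 cells stably expressing hTDP1, seeded 400/well; qHTS titration format.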
DT40 TDP1 no CPT = qHTS for Inhibitors of human tyrosyl-DNA phosphodiesterase 1 (TDP1): qHTS in cells in absence of CPT. DT40 Tdp1-/- hTDP1 cells, no CPT, ATP luminescence, 48 h. Potency, µM (top dose mostly 46.2 µM), without a hit: at the top dose activity change, negative = growth inhibition, actives largely listed as inhibitors. actives 15% (n = 420,000); note: potency is the fitted concentration of half-maximal effect; % is set by controls: 0 for no effect and ±100 for the full control effect; nearly all actives have a fitted effect of over 55% in size
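Camptothecin absent (DMSO only). Human TDP1-complemented DT40 knockout cells, 400 cells/well, 37 °C for minimum 48 hr; ATP measured via CellTiter-Glo, 30 min dark incubation, luminescence.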
* = called active by the depositor; ? = inconclusive; . = no result shown; ! = not active in a repeat; [ ] = dose if it differs, or a comment. Unless noted, calls come from the whole dose curve; as a rule, active = well fitted curve in the direction sought with a large enough effect; inconclusive = small, poorly fitted or top-dose-only effect, or another doubt; inactive = no such curve, though single readings can be large; an effect the other way counts as inactive or inconclusive.

SMILES | HepG2 tox | IL1B secr inh | TDP1 inh | TGFb inhibitor | TDP1 cell CPT | DT40 TDP1 no CPT
C=CCNC(=O)/C(C#N)=C/c1c(N2CCN(c3ccc(OC)cc3)CC2)nc2c(C)cccn2c1=O | -13.2% | 9.6 | . | ? | ? | 13µM*
CCC(OCC(O)CN1CCN(CCN2C(=O)c3cccc4cccc(c34)C2=O)CC1)c1ccccc1 (stereo unspecified) | 1.3% | -92.0* | 5.6% | -5.1% | 10.3µM* | 6.51µM*
Oc1ccc(Nc2nc(N3CCCC3)c3ccccc3n2)cc1 | 11.2µM* | -98.8* | 6.7% | ? | 25.9µM* | 20.6µM*
OC(CNC1CCCC1)COc1ccccc1Br (stereo unspecified) | -15.6% | -5.9 | . | 1.3% | -18.5% | ?
O=C(NCc1cccnc1)c1ccc(COc2ccc3c(c2)CCC3)o1 | -49.3% | -21.5 | 8.0% | ? | 18.4µM* | ?
Cc1ccccc1OCC(=O)Nc1ccc2nc(SCc3ccccc3)sc2c1 | 16.2% | . | 2.6% | -5.5% | -13.1% | 4.3%
CCc1nc(CN2CCCC(C(=O)Nc3ccc(-c4cccc(OC)c4)cc3)C2)c(C)[nH]1 (stereo unspecified) | -52.5% | 12.5 | . | -18.2% | ? | ?
CCc1ccc(-n2c(Cc3ccccc3)nnc2SCc2nc(-c3cccs3)no2)cc1 | -47.9% | . | 2.5% | ? | 23.1µM* | 16.4µM*
Cc1cc(C)c(NC(=O)COC(=O)C2CCCCC2)c(C)c1 | -4.9% | -15.0 | 2.6% | -2.2% | 9.0% | 1.6%
O=C(O)CSc1nc2ccccc2n1Cc1ccccc1 | -4.3% | 4.6 | 3.8% | 0.0% | -5.8% | -18.9%
CC1(C)C(=O)N(CC(=O)Nc2ccc(Cl)cc2)c2ccccc21 | -2.7% | . | 9.9% | -17.2% | -5.4% | -2.6%
Cc1[nH]c2c(C)cccc2c1CCNC(=O)c1ccc2c(c1[N+](=O)[O-])C(=O)c1ccccc1C2=O | -14.8% | -109.1* | 2.0% | ? | 16.4µM* | 8.2µM*
Cc1nc2nc(SCC(=O)NCCCN3CCCC3)nn2c(C)c1Cc1ccccc1Cl | -2.1% | -53.8* | 5.4%[0.0935 µM] | 9.0% | ? | ?
Brc1cccc(-c2nnc(SCc3ccon3)n2-c2ccccc2)c1 | -14.4% | -15.3 | 7.8% | -2.2% | ? | 14.6µM*
O=[N+]([O-])c1cc([N+](=O)[O-])c(Oc2cc(Cl)cc(Cl)c2)cc1NN1CCCCC1 | -0.3% | 11.2 | . | 6.7% | -18.0% | 10.6%
COc1ccccc1N(CC(=O)Nc1ccc2c(c1)OCO2)S(=O)(=O)c1ccccc1 | -0.1% | 7.5 | 4.0% | 15.1% | ? | 13µM*
COc1ccc(NC(=O)CSc2nnc(C)n2N)cc1S(=O)(=O)N1CCCCC1 | 8.0% | 7.1 | 0.5% | -1.2% | 1.2% | 12.2%
CCn1c(=O)c(CCC(=O)N2CCN(c3ccccn3)CC2)c(C)c2c(C)nn(-c3ccccc3)c21 | -1.4% | 0.0 | 10.1% | 7.3% | 16.4µM* | 20.6µM*
CCOc1ccc(CNc2nc3ccccc3n2CCN2CCOCC2)cc1 | 3.7% | 19.0 | 4.4% | ? | ? | 20.6µM*
COc1ccc(-n2c(C)cc(C(=O)COc3ccc(-n4cnnn4)cc3)c2C)cc1 | -1.6% | -4.0 | 1.0% | -0.4% | ? | ?
Cc1nc(SCc2ccc(O)c([N+](=O)[O-])c2)c([N+](=O)[O-])[nH]1 | 0.7% | -23.0 | 8.6% | 4.5% | 20.6µM* | 20.6µM*
CCCCN(C(C)=O)c1c(CC)nc2ccc(C(=O)NCCc3ccccn3)cn12 | -17.3% | 0.2 | . | 10.4% | -7.8% | -16.2%
CCCCOC(=O)c1cccc(NC(=O)/C=C/c2ccccc2Cl)c1 | -37.4% | . | 0.4%[12.3 µM] | ? | ? | 20.6µM*
CCc1nnc(NC(=O)CN2CCN(Cc3ccccc3Cl)CC2)s1 | -0.4% | 62.5 | 2.7% | -1.2% | -6.2% | -9.8%
COc1cc(-c2noc(-c3ccc(NCCc4ccccc4)c([N+](=O)[O-])c3)n2)cc(OC)c1OC | 3.8% | . | 0.0% | ? | 5.17µM* | 4.11µM*
SMILES | HepG2 tox | IL1B secr inh | TDP1 inh | TGFb inhibitor | TDP1 cell CPT | DT40 TDP1 no CPT
C=CC[C@@H](CC(=O)N[C@@H](CO)Cc1ccccc1)C(=O)N[C@H](COC(=O)[C@@H](CC=C)Cc1ccc(F)cc1)Cc1c[nH]c2ccccc12 | -29.1% | -13.4 | 2.3% | ? | ? | ?
Cc1ccc(Cc2c(C)nc3nc(SCC(=O)NCCCN4CCCCCC4)nn3c2C)cc1 | -17.3% | -22.6 | -12.4%[0.0935 µM] | 1.3% | ? | ?
CCN(CC)CCSc1nc2ccccc2n1Cc1ccccc1 | -21.4% | -17.9 | 9.3% | -0.9% | ? | 16.4µM*
O=C1C2C3C=CC(CNS(=O)(=O)c4ccccc4)(O3)C2C(=O)N1c1ccc(Cl)cc1 (stereo unspecified) | -5.8% | 6.5 | 8.1% | 1.7% | 25.9µM* | ?
Cc1cc(Nc2ccccc2Cl)n2nc(-c3ccco3)nc2n1 | -29.7% | . | -1.2% | -34.9% | ? | 25.9µM*
CCN1CCN(Cc2ccc(NC(=O)c3cc(NC(=O)c4cc5cccc(OC)c5o4)cc(OC)c3)cc2C(F)(F)F)CC1 | 17.8µM*! | -107.4*! | 6.2% | ? | 5.8µM* | 4.61µM*
CC1CCCC(C)N1CCCNC(=O)C1CCCN(c2ncnc3c2nc2n3CCCCC2)C1 (stereo unspecified) | -5.7% | 8.5 | 0.0% | 14.8% | -3.5% | -10.4%
CN(Cc1ccccc1)Cc1c(O)ccc2c(=O)c(-c3ccccc3)c(C(F)(F)F)oc12 | 2.2% | . | . | 6.2% | -5.8% | -17.8%
C=CCSc1n[nH]c(-c2ccc(OCCCC)cc2)n1 | -58.5% | 13.7 | 2.2% | ? | ? | ?
O=C(c1ccc2c(c1)OCO2)C1CCCN(Cc2cccc(C(F)(F)F)c2)C1 (stereo unspecified) | -32.7% | 15.1 | 1.8% | ? | ? | 2.4%
CCCn1cc(S(=O)(=O)c2ccc(CC)cc2)c(=O)c2cc(F)c(N(CC)CC)cc21 | 1.1% | . | 6.2% | 17.2% | 8.2µM* | 9.2µM*
COC(=O)c1c(-c2cccs2)csc1NC(=O)c1cccc(Cl)c1 | -13.6% | . | ? | 15.6% | ? | -26.9%
N#C/C(=C\Nc1ccc2c(c1)OCCO2)c1nc(-c2ccccc2)cs1 | -3.8% | 23.7 | 1.1% | -0.7% | ? | ?
COc1ccccc1-c1nc(NCc2cnc(C)cn2)c2ccccc2n1 | . | . | . | . | 16.4µM* | ?
